A selection: hits, their analogues and other compounds. The true share with any hit is near 3.5%.
MITF primary – inhibitors of human MITF | O75030 | AlphaScreen MITF homodimerization, bead proximity signal | inhibition, % at 2.6 µM | hit rate 0.91% among 650,000 | AID 1259374; in the data active means inhibition above about 50%
Target sequence (O75030 whole entry, looked up): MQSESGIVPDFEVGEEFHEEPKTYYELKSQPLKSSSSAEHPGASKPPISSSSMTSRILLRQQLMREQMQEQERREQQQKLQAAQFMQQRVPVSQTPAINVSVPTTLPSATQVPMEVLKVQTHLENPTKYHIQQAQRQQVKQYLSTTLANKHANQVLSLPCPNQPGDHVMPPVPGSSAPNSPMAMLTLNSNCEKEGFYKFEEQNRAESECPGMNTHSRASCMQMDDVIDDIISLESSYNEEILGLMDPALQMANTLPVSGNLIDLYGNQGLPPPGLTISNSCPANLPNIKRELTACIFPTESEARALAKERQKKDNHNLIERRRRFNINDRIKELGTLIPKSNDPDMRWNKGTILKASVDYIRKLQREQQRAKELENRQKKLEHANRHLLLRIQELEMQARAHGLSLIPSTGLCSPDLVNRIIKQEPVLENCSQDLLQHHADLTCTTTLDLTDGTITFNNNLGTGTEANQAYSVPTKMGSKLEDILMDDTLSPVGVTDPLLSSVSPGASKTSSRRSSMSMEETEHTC
TEAD-YAP inh – TEAD-YAP interaction inhibition | hit rate 1.4% among 640,000 | HEK-TIYL cells, TEAD-Gal4/YAP UAS-luciferase luminescence | inhibition, % at 9.12 µM | AID 1259422; in the data active means inhibition above about 32%
GPR151 ag – activates the human receptor GPR151; Q8TDV0; PathHunter beta-arrestin GPR151 cells, luminescence; activation, % at 11.2 µM; hit rate 1% among 650,000; AID 1508602; in the data active means activation above about 4.9%
FBW7 activator – human FBW7 E3 ligase activation, primary screen | hit rate 0.13% among 650,000 | AlphaScreen FBW7–phospho-cyclin E peptide binding, activator screen | normalized activity (activation), % at 26.1 µM | AID 1259310; in the data active means normalized activity above about 1.9%;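 further: purified mutant Fbw7 with reduced substrate affinity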
GPR151 conf act – confirmation of human GPR151 activators. shares compounds with GPR151 ag. AID 1508609. 6,700 tested, under 10 active. activation, % at 11.2 µM. GPR151 PathHunter beta-arrestin cells, luminescence, 90 min; % of EA-reagent control over plate median;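 active means mean percent activation across replicates above the confirmation screen cutoff of 4.91%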
GPR119 ag – counter-screen for GPR151 activators: effect on human GPR119 | GPR119 PathHunter beta-arrestin cells, luminescence, 90 min; 0 = compound-well median, 100 = enzyme-acceptor control | hit rate 0.3% among 6,700 | AID 1508611 | shares compounds with GPR151 ag | activation, % at 11.2 µM;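 active means mean percent activation in the counterscreen above 29.09%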;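 further: counterscreen on off-target GPR119 to flag nonselective hits from the GPR151 activator screen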
Large screens that a line does not name were inactive (follow-up assays come after a bar, where shown); ! = repeats disagree.

Cc1cc(C)n2nc(C(=O)N3CCCSC3=Nc3ccccc3)nc2n1	none
O=C(N/N=C/c1ccccc1)c1cc(Br)cc(Br)c1O	none
CCC1CCCCN1c1ncnc(N)c1[N+](=O)[O-] (configuration not stated)	none
CC[C@@H]1NC(=O)[C@@H]2C[C@H](NC(=O)OCc3ccccc3)CN2C1=O	GPR151 ag 5.8 | GPR151 conf act inactive | GPR119 ag inactive
C=C(C)Cn1c(=O)c2c(nc3n(C(C)CC)c(C)cn23)n(C)c1=O (configuration not stated)	none
COc1ccc2c(C=Nc3ccccc3)c(O)n(-c3ccccc3)c(=O)c2c1	none
COc1cc(OC)c(-n2c(C)cc(/C=C3/C(=N)N4OC(C)=CC4=NC3=O)c2C)cc1Cl	none
CCC(C(=O)Nc1ccc(F)cc1)n1c2ccccc2c2nc(=O)cc(C)n21 (configuration not stated)	GPR151 ag 5.3 | GPR151 conf act inactive | GPR119 ag inactive
O=C(Nc1cccs1)N1CCC(Cn2cnc3ccccc32)CC1	none
Cc1ccc(-n2cc(-c3ccccc3)c3c(N4CCC(C(N)=O)CC4)ncnc32)cc1Cl	none
CCC(C(=O)Nc1ccc(F)cc1F)n1c2ccccc2c2nc(=O)cc(C)n21 (configuration not stated)	none
CC1=C(C#N)C(c2ccc(Cl)cc2)C2=C(CC(c3ccccc3)CC2=O)N1 (configuration not stated)	none
O=C(COC(=O)c1ccc2ccccc2n1)c1ccc(Cl)c(Cl)c1	GPR151 ag 5.6 | GPR151 conf act inactive | GPR119 ag inactive
CC(=O)c1cccc(CN2CCCC(CNC(=O)c3cccs3)C2)c1 (configuration not stated)	GPR151 ag 10.1 | GPR151 conf act inactive | GPR119 ag inactive
Cc1nc2ccc(Br)cc2c(Cl)c1CCC(=O)O	GPR151 ag 8.9 | GPR151 conf act inactive | GPR119 ag inactive
CCc1cc(C(=O)Cc2ccc3c(c2)OCCCO3)c(O)cc1OC	GPR151 ag 5.2 | GPR151 conf act inactive | GPR119 ag inactive
CCOc1ccc(C(=S)N2CCCCC2)cc1	GPR151 ag 6.2 | GPR151 conf act inactive | GPR119 ag inactive
CCOc1ccc(-n2nc(C(=O)NCc3ccc(F)cc3)c3ccccc3c2=O)cc1	GPR151 ag 6.4 | GPR151 conf act inactive | GPR119 ag inactive
Clc1nc(NC2CC2)c2ccccc2n1	none
Cc1nn(-c2nc3c(c(=O)n(Cc4ccc(F)cc4)c(=O)n3C)n2C)c(C)c1C	none
c1ccc2c(-c3nc(NC4CC4)c4ncn(C5CCCCC5)c4n3)csc2c1	GPR151 ag 7.5 | GPR151 conf act inactive | GPR119 ag inactive
COCCCNC(=O)COc1ccc(Cl)c(C)c1	none
COc1cc2[nH]c(=S)nc(NCC(OC)OC)c2cc1OC	GPR151 ag 5.5 | GPR151 conf act inactive | GPR119 ag inactive
CCS(=O)(=O)C1=NSC2=NC(=O)/C(=C\c3cccc4ccccc34)C(=N)N21	none
CN(CCCN1c2ccccc2CCc2ccccc21)CC(=O)c1ccc(Cl)cc1	none
CCOc1ccccc1N1C(=O)NC(=O)/C(=C/c2ccco2)C1=O	none
NC(=O)c1c(NC(=O)Cn2nnc(-c3ccccc3Cl)n2)sc2c1CCCC2	GPR151 ag 6.4 | GPR151 conf act inactive | GPR119 ag inactive
COCCn1c(=NC(=O)CCS(=O)(=O)c2ccccc2)sc2cc(OC)ccc21	GPR151 ag 6.7 | GPR151 conf act inactive | GPR119 ag inactive
O=C1CCCN1CCn1cnc2c(NCc3cccc(C(F)(F)F)c3)nc(Nc3ccc(N4CCOCC4)cc3)nc21	GPR151 ag 5.6 | GPR151 conf act inactive | GPR119 ag inactive
COc1ccc(/C=N/NC(=O)CNC(=O)c2ccccc2Br)cc1OC	GPR151 ag 7.6 | GPR151 conf act inactive | GPR119 ag inactive
COC(=O)c1ccc(/C=C2/NC(=S)NC2=O)cc1	none
CCOCCCNCc1ccccc1F	GPR151 ag 5.2 | GPR151 conf act inactive | GPR119 ag inactive
O=C(N/N=C/c1ccccc1C(F)(F)F)c1ccncc1	none
COC(=O)c1ccc(Cl)cc1NC(=O)N(C(C)C)C1CCN(C(C)=O)CC1	GPR151 ag 7.0 | GPR151 conf act inactive | GPR119 ag inactive
CC(=O)c1nn(-c2cccc(Cl)c2)cc1C(=O)c1cccs1	GPR151 ag 6.4 | GPR151 conf act inactive | GPR119 ag inactive
CCCc1ccc(C(=O)N2CCCC(c3c(S(C)(=O)=O)cnc4ncnn34)C2)o1 (configuration not stated)	none
Cc1cc(OCC(=O)Nc2cccnc2)cc(C)c1Br	none
COc1cc2nc(N3CCc4ccccc4C3)nc(Nc3ccc(N4CCOCC4)cc3)c2cc1OC	none
C/C(CC(=O)Nc1ccc(C(N)=O)cc1)=N\NC(=O)Cc1ccc([N+](=O)[O-])cc1[N+](=O)[O-]	none
COc1ccc2cc(/C=N/Nc3ccccn3)c(Cl)nc2c1	GPR151 ag 12 | GPR151 conf act inactive | GPR119 ag inactive
O=c1cc(CN2CCN(c3cccc(Cl)c3)CC2)occ1OCc1ccccc1	GPR151 ag 6.8 | GPR151 conf act inactive | GPR119 ag inactive
Clc1ccccc1N1CCN(Cc2ccc(Br)o2)CC1	none
CCOC(=O)c1c(C)oc2ccc(N(C(=O)c3ccc(C)cc3)S(=O)(=O)c3ccc(C)cc3)cc12	GPR151 ag 5.0 | GPR151 conf act inactive | GPR119 ag inactive
COc1ccc(C2C=C(c3ccc(Br)cc3)Nc3nc4ccccc4n32)cc1 (configuration not stated)	none
CCOc1ccccc1NC(=O)c1ccc(F)c(S(=O)(=O)N2CCN(c3ccccn3)CC2)c1	GPR151 ag 6.0 | GPR151 conf act inactive | GPR119 ag inactive
CCOc1cccc(C(=O)Nc2ccc(N3CCN(C(=O)c4ccco4)CC3)cc2)c1	none
Cc1c2cnn(-c3ccccc3)c(=O)c2c(C)n1CCCC(=O)N1CCC(C(N)=O)CC1	none
COc1ccc(-c2c[n+](CC(=O)OC3CC(C)CCC3C(C)C)c3n2CCCCC3)cc1 (configuration not stated)	TEAD-YAP inh 86.2, GPR151 ag 5.3 | GPR151 conf act inactive | GPR119 ag inactive
CC(=O)N1N=C(c2cccs2)CC1c1cc([N+](=O)[O-])ccc1O (configuration not stated)	none
Cc1ccc(C2=CC(c3ccccc3)n3nnnc3N2)cc1 (configuration not stated)	GPR151 ag 7.3 | GPR151 conf act inactive | GPR119 ag inactive
CCC1(C2CCN(Cc3ccoc3)CC2)NC(=O)N(CCc2ccc(OC)cc2)C1=O (configuration not stated)	GPR151 ag 14 | GPR151 conf act inactive | GPR119 ag inactive
O=C(NCc1ccncc1)c1ccc(OC2CCN(C3CCOCC3)CC2)cc1	none
